In PubChem BioAssay (NCATS):
Results filed as inconclusive are left out. A number with no mark means an inactive call. Calls come from the whole dose curve; as a rule, active = well fitted cell-killing curve with a large enough effect; inconclusive = small, poorly fitted or top-dose-only effect, or effect the other way; inactive = flat fitted curve, though single readings scatter.

test system: C33A; experiment: Primary qHTS to identify gynecologic anti-cancer compounds using libraries of approved drugs and bioactive compounds (AID 1345084); conditions: Gynecologic cancer cell panel viability, ATPlite luminescence, 48 h; series mostly up to 57.5 µM; activity change, negative = cytotoxicity: at the top concentration; note: nearly all actives have a fitted effect of over 55% in size
Method in brief: (§1)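 Measured: luminescence after ATPlite addition (15 min, RT). Exposure: 48 h, 37 C, 5% CO2.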
% is set by controls: 0 for no effect and ±100 for the full control effect.

Row | Compound | activity change, negative = cytotoxicity
1 | CC(C)CNCc1ccc(-c2ccccc2S(=O)(=O)N2CCCC2)cc1 | 11.4%
2 | Nc1nc2c(c(N3CCNCC3)n1)CCC1=C2[C@@H]2CCCC[C@@H]2O1 | -6.21%
3 | CC1(C)CC[C@]2(C(=O)O)CC[C@]3(C)C(=CCC4[C@@]5(C)CC[C@H](O[C@@H]6O[C@H](C(=O)O)[C@@H](O[C@@H]7OC[C@@H](O)[C@H](O)[C@H]7O)[C@H](O)[C@H]6O)C(C)(C)C5CC[C@]43C)C2C1O (some centres not stated) | 12.4% [at 25.3 µM]
4 | N[C@H]1Cc2ccccc2N(O)C1=O | 1.75%
5 | C=C1CCC2C(C)(C)C(O)CCC2(C)C1CCC(C)CCOC(C)=O (configuration not stated) | 8.81% [at 38.5 µM]
6 | CC(C)(C)NS(=O)(=O)c1cncc(-c2cc(F)c3nc(N)nn3c2)c1 | -0.862%
7 | C/C=C/C=C/C(O)=C1\C(O)=C(C)C(=O)[C@@]2(C)OC(=O)[C@@](C)(NC(=O)/C=C/C(=O)O)[C@@H]12 | -5.64% [at 25.3 µM]
8 | C[C@@H]1CCC2C(C)(C)[C@H](O)CC[C@]2(C)[C@@]12Cc1c(O)cc3c(c1O2)CN([C@@H](CCC(=O)O)C(=O)O)C3=O (some centres not stated) | 4.39% [at 25.3 µM]
9 | C/C=C/C=C/C(O)=C1\C(=O)[C@]2(C)C3C(C(=O)CC/C=C/C)=C(O)C4(C)C1[C@]1(C)O[C@@]4(O)[C@@]3(C)O[C@@]12O | -7.23% [at 25.3 µM]
10 | C[C@@H]1O[C@@H](O[C@H]2[C@H](OC(=O)[C@]34CCC(C)(C)C[C@H]3C3=CCC5[C@@]6(C)C[C@H](O)[C@H](O[C@@H]7O[C@H](CO)[C@@H](O)[C@H](O)[C@H]7O)[C@@](C)(CO)C6[C@H](O)C[C@@]5(C)[C@]3(C)CC4)OC[C@H](O)[C@@H]2O)[C@H](O)[C@H](O)[C@H]1O[C@@H]1OC[C@@H](O)[C@H](O[C@@H]2OC[C@](O)(CO)[C@H]2O)[C@H]1O (some centres not stated) | 7.14% [at 6.55 µM]
11 | C1CCC[C@H]2CCCN3CC[C@@H](CCCCCC[C@@H]4CCCN5CC[C@@H](CC1)O[C@@H]45)O[C@@H]23 | 6.95% [at 0.155 µM]
12 | Cc1[nH]c2ccccc2c1C1=C(NCCc2ccc(F)cc2)C(=O)N(C)C1=O | -8.6%
13 | OC[C@H]1O[C@@H](O[C@H]2[C@H](OCCc3ccccc3)O[C@H](CO)[C@@H](O)[C@@H]2O)[C@H](O)[C@@H](O)[C@@H]1O | 9.21% [at 25.3 µM]
14 | C=C1[C@@H]2CC[C@@H]3[C@@](CCC4C(C(=O)O)(C(=O)O)C[C@@H](O[C@@H]5O[C@H](CO)[C@@H](O)[C@H](O)[C@H]5OC(=O)CC(C)C)C[C@]43C)(C2)[C@H]1O (some centres not stated) | -34.1% [at 25.3 µM]
15 | CC(=O)C1=C(C)N(c2cccc(C(F)(F)F)c2)C(=O)N[C@H]1c1ccc(C#N)nc1 | 16.9% [at 11.6 µM]
16 | CC(CCC1(O)OC2CC3C4CCC5CC(O[C@@H]6O[C@H](CO)[C@@H](O)[C@H](O)[C@H]6O[C@@H]6O[C@@H](C)[C@H](O)[C@@H](O)[C@H]6O)C(O)CC5(C)C4CCC3(C)C2C1C)CO[C@@H]1O[C@H](CO)[C@@H](O)[C@H](O)[C@H]1O (some centres not stated) | 3.88% [at 11.6 µM]
17 | OCC1OC(Oc2cc(O)cc(/C=C/c3ccc(O)cc3)c2)C(O)C(O)C1O (configuration not stated) | -19.2% [at 38.5 µM]
18 | CCC(C)/C=C(C)/C=C/c1cc2c(cn1)C(=O)C(C)(OC(C)=O)C(O)=C2Cl (configuration not stated) | -0.931% [at 38.5 µM]
19 | CC1=CC(=O)CC(C)(C)[C@@]1(O)CC[C@@H](C)O[C@@H]1O[C@H](CO)[C@@H](O)[C@H](O)[C@H]1O | 17.9% [at 38.5 µM]
20 | CC1(C)CCC[C@@]2(C)C1[C@H](OC(=O)/C=C/C=C/C(=O)O)C=C1COC(=O)[C@@]12O (some centres not stated) | 8.89% [at 38.5 µM]
21 | O=C1NC2CCc3nc4ccccc4c(=O)n3C2=Nc2ccccc21 (configuration not stated) | 2.44% [at 38.5 µM]
22 | CC(C)[N+]1(C)C2CCC1CC(OC(=O)C(CO)c1ccccc1)C2 (configuration not stated) | 0.247%
23 | COc1cc2oc(-c3ccc(O)cc3O)cc2c(OC)c1CC=C(C)C | 8.56% [at 38.5 µM]
24 | CC(=O)OC1C(O)CC2(C)C(CCC(C)C23Cc2c(O)cc(CO)c(C=O)c2O3)C1(C)C (configuration not stated) | 16.1% [at 25.3 µM]
25 | Cc1[nH]nc(C(F)(F)F)c1Cc1sc2c(c1C(=O)N1C[C@](C)(O)CO1)c(=O)n(C)c(=O)n2C(C)C | 9.05%
26 | O=C(CC1C(=O)Nc2ccccc21)OC[C@H]1O[C@@H](OCCc2ccc(O)cc2)[C@H](O)[C@@H](O)[C@@H]1O (some centres not stated) | -0.0415% [at 25.3 µM]
27 | CC1CCC23COC(=O)C2=CC(O)CC3C1(C)CCC1=CC(O)OC1=O (configuration not stated) | 16.5% [at 38.5 µM]

test system: CAOV3; experiment: as above; conditions: Gynecologic cancer cell panel viability, ATPlite luminescence, 48 h; series mostly up to 57.5 µM; activity change, negative = cytotoxicity: at the top concentration
Method in brief: as §1

Row | Compound | activity change, negative = cytotoxicity
28 | C/C=C(\C)C(=O)O[C@H]1[C@@H](O[C@]2(COC(=O)CC(C)C)O[C@H](COC(=O)C(C)CC)[C@@H](OC(C)=O)[C@@H]2O)O[C@H](COC(C)=O)[C@@H](O)[C@@H]1O (some centres not stated) | -9.17% [at 25.3 µM]
29 | C=C(C(=O)O)C1CC2=C(C)CCCC2(C)C[C@@H]1O (some centres not stated) | -10%
30 | O=C(NCc1ccc(F)cc1)C(=O)c1c[nH]c2ccccc12 | 0%
31 | C/C(=C\C=C\C(C)C1CCC2(C)C3CCC4C(C)(C)C(=O)CCC45CC35CCC12C)C(=O)O (configuration not stated) | 8.74% [at 25.3 µM]
32 | C/C(=C\CCC(C)CCO)C(=O)OC1(C)CCC2C(C(=O)O)=COC(OC3OC(CO)C(O)C(O)C3O)C21 (configuration not stated) | 25.4% [at 25.3 µM]
33 | CC(=O)O[C@@H]1[C@@H](OC(=O)/C=C/c2ccccc2)[C@@H](OC(C)=O)[C@H](O[C@H]2[C@@H]3C=CO[C@@H](O[C@@H]4O[C@H](CO)[C@@H](O)[C@H](O)[C@H]4O)[C@@H]3[C@@]3(CO)O[C@@H]23)O[C@H]1C | 1.94% [at 25.3 µM]
34 | CCN(CC)Cc1ccc(C(=O)N(CCc2ccccc2OC)[C@@H]2CCNC2)cc1 | -26.4% [at 25.3 µM]
35 | O=C1OCc2cc3cccc(O[C@@H]4O[C@H](CO)[C@@H](O)[C@H](O)[C@H]4O)c3c(O)c21 | -20.6% [at 38.5 µM]
36 | N#Cc1ccc(C(=O)N2CCC3(CC2)N=C(N)c2c(F)ccc(F)c2N3)cn1 | -2.88%
37 | CCCCc1ccc(C(=O)Nc2cc(-c3ccc(Cl)cc3)nn2-c2ccc(Cl)cc2)cc1 | 15%
38 | O=C(C(c1ccccc1)c1ccccc1)N1CCN(CC(O)COc2cccc3ncccc23)CC1 (configuration not stated) | -0.642%
39 | CC(C)c1cc2c(c(O)c1O)[C@@]13CCCC(C)(C)[C@@H]1[C@H](OC3=O)C2=O | 11.2% [at 38.5 µM]
40 | CC(C)CNCc1ccc(-c2ccccc2S(=O)(=O)N2CCCC2)cc1 | 2.01%
41 | Nc1nc2c(c(N3CCNCC3)n1)CCC1=C2[C@@H]2CCCC[C@@H]2O1 | -1.29%
42 | CC1(C)CC[C@]2(C(=O)O)CC[C@]3(C)C(=CCC4[C@@]5(C)CC[C@H](O[C@@H]6O[C@H](C(=O)O)[C@@H](O[C@@H]7OC[C@@H](O)[C@H](O)[C@H]7O)[C@H](O)[C@H]6O)C(C)(C)C5CC[C@]43C)C2C1O (some centres not stated) | 2.68% [at 25.3 µM]
43 | N[C@H]1Cc2ccccc2N(O)C1=O | -4.07%
44 | C=C1CCC2C(C)(C)C(O)CCC2(C)C1CCC(C)CCOC(C)=O (configuration not stated) | 16.7% [at 38.5 µM]
45 | CC(C)(C)NS(=O)(=O)c1cncc(-c2cc(F)c3nc(N)nn3c2)c1 | -4.74%

Row | Compound | activity change, negative = cytotoxicity
46 | C/C=C/C=C/C(O)=C1\C(O)=C(C)C(=O)[C@@]2(C)OC(=O)[C@@](C)(NC(=O)/C=C/C(=O)O)[C@@H]12 | -15.4% [at 25.3 µM]
47 | C[C@@H]1CCC2C(C)(C)[C@H](O)CC[C@]2(C)[C@@]12Cc1c(O)cc3c(c1O2)CN([C@@H](CCC(=O)O)C(=O)O)C3=O (some centres not stated) | 16.2% [at 25.3 µM]
48 | C/C=C/C=C/C(O)=C1\C(=O)[C@]2(C)C3C(C(=O)CC/C=C/C)=C(O)C4(C)C1[C@]1(C)O[C@@]4(O)[C@@]3(C)O[C@@]12O | -2.82% [at 25.3 µM]
49 | C[C@@H]1O[C@@H](O[C@H]2[C@H](OC(=O)[C@]34CCC(C)(C)C[C@H]3C3=CCC5[C@@]6(C)C[C@H](O)[C@H](O[C@@H]7O[C@H](CO)[C@@H](O)[C@H](O)[C@H]7O)[C@@](C)(CO)C6[C@H](O)C[C@@]5(C)[C@]3(C)CC4)OC[C@H](O)[C@@H]2O)[C@H](O)[C@H](O)[C@H]1O[C@@H]1OC[C@@H](O)[C@H](O[C@@H]2OC[C@](O)(CO)[C@H]2O)[C@H]1O (some centres not stated) | 10.8% [at 6.55 µM]
50 | C1CCC[C@H]2CCCN3CC[C@@H](CCCCCC[C@@H]4CCCN5CC[C@@H](CC1)O[C@@H]45)O[C@@H]23 | 1.15% [at 0.155 µM]
51 | Cc1[nH]c2ccccc2c1C1=C(NCCc2ccc(F)cc2)C(=O)N(C)C1=O | -3.32%
52 | OC[C@H]1O[C@@H](O[C@H]2[C@H](OCCc3ccccc3)O[C@H](CO)[C@@H](O)[C@@H]2O)[C@H](O)[C@@H](O)[C@@H]1O | 8.18% [at 25.3 µM]
53 | C=C1[C@@H]2CC[C@@H]3[C@@](CCC4C(C(=O)O)(C(=O)O)C[C@@H](O[C@@H]5O[C@H](CO)[C@@H](O)[C@H](O)[C@H]5OC(=O)CC(C)C)C[C@]43C)(C2)[C@H]1O (some centres not stated) | -20.2% [at 25.3 µM]
54 | CC(=O)C1=C(C)N(c2cccc(C(F)(F)F)c2)C(=O)N[C@H]1c1ccc(C#N)nc1 | 8.36% [at 11.6 µM]
55 | CC(CCC1(O)OC2CC3C4CCC5CC(O[C@@H]6O[C@H](CO)[C@@H](O)[C@H](O)[C@H]6O[C@@H]6O[C@@H](C)[C@H](O)[C@@H](O)[C@H]6O)C(O)CC5(C)C4CCC3(C)C2C1C)CO[C@@H]1O[C@H](CO)[C@@H](O)[C@H](O)[C@H]1O (some centres not stated) | -13.8% [at 11.6 µM]
56 | OCC1OC(Oc2cc(O)cc(/C=C/c3ccc(O)cc3)c2)C(O)C(O)C1O (configuration not stated) | -19.2% [at 38.5 µM]
57 | CCC(C)/C=C(C)/C=C/c1cc2c(cn1)C(=O)C(C)(OC(C)=O)C(O)=C2Cl (configuration not stated) | 4.41% [at 38.5 µM]
58 | CC1=CC(=O)CC(C)(C)[C@@]1(O)CC[C@@H](C)O[C@@H]1O[C@H](CO)[C@@H](O)[C@H](O)[C@H]1O | 2.19% [at 38.5 µM]
59 | CC1(C)CCC[C@@]2(C)C1[C@H](OC(=O)/C=C/C=C/C(=O)O)C=C1COC(=O)[C@@]12O (some centres not stated) | -3.16% [at 38.5 µM]
60 | O=C1NC2CCc3nc4ccccc4c(=O)n3C2=Nc2ccccc21 (configuration not stated) | 13.5% [at 38.5 µM]
61 | CC(C)[N+]1(C)C2CCC1CC(OC(=O)C(CO)c1ccccc1)C2 (configuration not stated) | -5.06%
62 | COc1cc2oc(-c3ccc(O)cc3O)cc2c(OC)c1CC=C(C)C | -4.47% [at 38.5 µM]
